From ChEMBL document CHEMBL1157539, “Thousands of chemical starting points for antimalarial lead identification” (Nature, 2010) come the findings set out here.

What all share (type): functional
Experiment [1] deals with Plasmodium falciparum. The experiment is described as follows: GSK_TCMDC: Inhibition of Plasmodium falciparum 3D7 in whole red blood cells, using parasite LDH activity as an index of growth. Test compounds present at 2uM.
The test system of experiment [2] is Plasmodium falciparum. Nature of the experiment: GSK_TCMDC: Inhibition of Plasmodium falciparum Dd2 in whole red blood cells, using parasite LDH activity as an index of growth. Test compounds present at 2uM.
The test system of experiment [3] is HepG2. Nature of the experiment: GSK_TCMDC: Percent inhibition of human HepG2 cell line. Test compounds present at 10uM.

As for `CS(=O)(=O)NCCCNCc1cccc(-c2cccc(-c3nc4cc(C(F)(F)F)ccc4[nH]3)c2)c1.O=C(O)C(F)(F)F`, the Inhibition came to 99% in experiment [1], 100% in experiment [2] and 17% in experiment [3].
For `CC(C)N1CCN(C(CN2CCN(CCCOc3cccc(F)c3)CC2)c2ccc(F)cc2)CC1.Cl` (stereo not drawn) the same measures were 92%, 38% and 38%.
For `S=C(NCCCCCN1CCC(c2c[nH]c3ccccc23)CC1)Nc1cc(Cl)cc(Cl)c1` the same measures were 100%, 35% and 25%.
In the case of `COc1ccc(-c2ccc(NC(=O)c3cccc(Cl)c3)cc2)cc1CN1CCC(O)CC1.O=C(O)C(F)(F)F`, the Inhibition in experiment [1] was determined as 100%; in experiment [2], 12%; in experiment [3], 15%.
Regarding `CN1CCN(c2ccnc3cc4ccccc4cc23)CC1`, the results for the Inhibition in experiment [1], in experiment [2] and in experiment [3] were 93%, 49% and 11%, respectively.
For `COc1ccc2nc(C)cc(Nc3ccc(Oc4ccc(Cl)c5ccccc45)c(Cl)c3)c2c1`, in that order: 100%, 100% and 83%.
For `COc1cc2nccc(Nc3ccc4c(cnn4Cc4cccc(F)c4)c3)c2cc1OC.Cl` the same measures were 100%, 99% and 29%.
For `CCCCN1Cc2c(n(CC(=O)Nc3ccccc3)c3cc(-c4ccccc4)nn3c2=O)C1=O` the same measures were 92%, 60% and 1%.
For `COc1ccc(Cc2cccc(C(C(=O)NCc3cc(Cl)cc(Cl)c3)N3CCN(C)CC3)c2)cc1.O=C(O)C(F)(F)F` (stereo not drawn), the figures for the Inhibition in experiment [1], in experiment [2] and in experiment [3] were 100%, 24% and 8%, respectively.
For `Cc1[nH]c2ccccc2c(=O)c1Br`, in that order: 94%, 84% and 2%.
For `CN1C(C)(C)CC(NC(=O)c2ccc(-c3cc4cc(Cl)c(Cl)cc4[nH]3)o2)CC1(C)C`, in that order: 100%, 43% and 21%.
For `O=C(O)C(F)(F)F.c1ccc(CNCCn2c(-c3ccc4c(c3)CCO4)nc3c(N4CCCC4)cccc32)cc1`, in that order: 82%, 85% and 9%.
On to `CCN(CC)CCN(Cc1ccc(-c2ccc(C(F)(F)F)cc2)cc1)C(=O)Cn1c(CCc2cccc(F)c2F)nc(=O)c2cc(C)ccc21.O=C(O)C(O)C(O)C(=O)O`, for which the Inhibition in experiment [1] worked out at 95%; in experiment [2] it was 43%; in experiment [3] it was 19%.
For `C=CCn1c(Sc2ccc(C#N)c([N+](=O)[O-])c2)nnc1-c1cccc(Cl)c1` the same measures were 97%, 54% and 41%.
For `O=C(C=Cc1ccc(Cl)c(Cl)c1)NCCCCCN1CCC(CCCNC(=O)c2sc3ccccc3c2Cl)CC1`, in that order: 93%, 40% and 99%.
As to `COc1ccc2ncc(C#N)c(CCN3C4CCC3CC(NCc3ccc5c(n3)NC(=O)CS5)C4)c2c1.Cl` (stereo not drawn), the Inhibition is listed as 95% in experiment [1], 27% in experiment [2] and 6% in experiment [3].
For `CC(C)c1cc(Oc2c(I)cc(CCNC(=N)N)cc2I)ccc1O.Cl` the same measures were 98%, 54% and 19%.
For `CN(C)CCNCc1cccc(-c2ccc3c(Nc4cc(O)c(Cl)cc4F)ccnc3c2)c1`, in that order: 99%, 59% and 6%.
For `COc1ccc(C(=O)CCC(=O)N(Cc2ccc(-c3ccc(CNCCc4ccc(S(C)(=O)=O)cc4)cn3)cc2)C(C)CN(C)C)cc1F.O=C(O)C(F)(F)F` (stereo not drawn) the same measures were 98%, 85% and 13%.
Turning to `COc1ccc2[nH]ccc(=NN=Cc3cccc(Cl)c3)c2c1`, the values for the Inhibition in experiment [1], in experiment [2] and in experiment [3] were 100%, 99% and 1%, respectively.
For `CCNc1cc(C)nc(Nc2ccc(NC(=O)c3cccs3)cc2)n1`, in that order: 100%, 50% and 21%.
For `COc1ccc(NC(=O)Nc2cc(C)nc3cccnc23)cc1Cn1ccnc1`, the values for the Inhibition in experiment [1], in experiment [2] and in experiment [3] were 100%, 41% and 12%, respectively.
For `O=C(Nc1ccc(-c2nc3ccccc3[nH]2)cc1)c1cnc(Cl)c(Cl)c1`, the Inhibition in experiment [1] is 100%; in experiment [2] it was 95%; in experiment [3] it was 11%.
For `COc1ccc(Cl)cc1-c1nc(C(=O)NCCN2CCCCC2)c(C(C)C)s1.O=C(O)C(F)(F)F`, the Inhibition is recorded as 100% in experiment [1], 37% in experiment [2] and 14% in experiment [3].
For `Cl.Nc1ccc(Nc2ccnc3ccc(C(F)(F)F)cc23)cc1O`, in that order: 98%, 59% and 1%.
For `CC1(C)N=C(N)N=C(N)N1c1ccc([N+](=O)[O-])cc1.Cl`, in that order: 93%, 1% and 3%.
For `CCCNCc1ccc(-c2ccc(CN(CC3CCCO3)C(=O)C3CC(=O)c4ccccc43)cc2)nc1.O=C(O)C(F)(F)F` (stereo not drawn) the same measures were 100%, 65% and 0%.
On to `Br.Oc1cccc(CCNCCCCCCNCCc2ccc(Cl)cc2)c1`, for which the Inhibition was 96% in experiment [1], 0% in experiment [2] and 23% in experiment [3].
For `NC1CCN(Cc2ccc(-c3cccc(-c4nc5ccccc5[nH]4)c3)cc2)C1.O=C(O)C(F)(F)F` (stereo not drawn) the same measures were 98%, 0% and 19%.
On to `CCOC(=O)c1nc(-c2ccccc2)[nH]c1-n1nc(C)cc1C`, for which the results for the Inhibition in experiment [1], in experiment [2] and in experiment [3] were 92%, 9% and 7%, respectively.
For `Cc1cc(N2CCN(CC3CCN(C)CC3)CC2)nc(Nc2ccc(Br)cc2)n1` the same measures were 100%, 100% and 31%.
For `O=C(CSc1nc2ccccc2c(=O)n1CC1CCCO1)Nc1cc(C(F)(F)F)ccc1Cl` (stereo not drawn) the same measures were 97%, 95% and 12%.
For `COC(=O)c1ccc(CCC(C)NCC(O)c2cccc(Cl)c2)cc1.Cl` (stereo not drawn) the same measures were 100%, 94% and 0%.
For the molecule `CC(=O)N1CCC(C(=O)Nc2ccc(-c3cccc(-c4nc5cc(C(F)(F)F)ccc5[nH]4)c3)cc2)CC1`, the Inhibition in experiment [1] is reported as 88%; in experiment [2] it was 33%; in experiment [3], 82%.
On to `C=C1C[C@@H](n2cnc3c(NC(=O)c4ccccc4)ncnc32)[C@@H](F)[C@@H]1OC(c1ccccc1)(c1ccccc1)c1ccccc1`, for which the Inhibition came to 98% in experiment [1], 97% in experiment [2] and 16% in experiment [3].
For `CC(=O)Nc1cccc(C(=O)Nc2cccc(-c3cccc(-c4nc5ccccc5[nH]4)c3)c2)c1` the same measures were 100%, 66% and 41%.
For `COc1ccc(Cl)cc1NC(=O)Nc1ccc2c(c1)CCN(C1CCC1)CC2.Cl` the same measures were 98%, 19% and 38%.
For `Cc1nc2ccc(NC(=O)c3cc(S(=O)(=O)N(C)C)ccc3Cl)cc2s1`, in that order: 91%, 77% and 20%.
For `C=Cc1ccccc1C1(O)CCN(CCCCNC(=O)c2ccc(-c3ccc(C#N)cc3)cc2)CC1`, the values for the Inhibition in experiment [1], in experiment [2] and in experiment [3] were 88%, 64% and 27%, respectively.
For `Cc1ccc(-c2cc(C(=O)Nc3ccc(S(=O)(=O)N(C)Cc4ccccc4)cc3)[nH]n2)c(O)c1` the same measures were 99%, 67% and 34%.
For `COc1cc(C)nc2ccc(NC(=O)Nc3ccc([N+](=O)[O-])cc3C)cc12` the same measures were 90%, 52% and 10%.
As to `Cc1cccc(CN2CCCC3(CCN(Cc4ccccc4O)C3)C2)c1` (stereo not drawn), the Inhibition stood at 99% in experiment [1], 76% in experiment [2] and 14% in experiment [3].
For the molecule `COc1ccc(-c2nc3ccc(C)nc3nc2-c2ccc(OC)cc2)cc1`, the Inhibition in experiment [1] is 91%; in experiment [2], 0%; in experiment [3] it was 4%.
For `Cc1cc(N[C@@H](Cc2ccccc2)C(=O)NC2CCCC2)nc(NCCc2ccc(F)cc2)n1.O=C(O)C(F)(F)F` the same measures were 100%, 61% and 21%.
Turning to `Cl.N#Cc1ccc2c(c1)CCN(CCC1CCC(NC(=O)/C=C/c3ccc4ccccc4c3)CC1)CC2` (stereo not drawn), the Inhibition is 97% in experiment [1], 12% in experiment [2] and 20% in experiment [3].
For `COc1ccc(C(c2ccc(N(C)C)cc2)c2ccc(N(C)C)cc2)cc1`, in that order: 100%, 99% and 72%.
For `Cn1nc(-c2cccc(CNC3CCc4ccccc43)c2)c2cnc(NC3CCCC3)nc21` (stereo not drawn), in that order: 100%, 23% and 14%.
For `CC(=O)Nc1ccc(OCCCCN(Cc2ccccc2C(F)(F)F)c2ccc(C(F)(F)F)c(C#N)c2)c(Cl)c1` the same measures were 96%, 96% and 14%.
In the case of `Cc1cccc(OC2CCN(c3ncc(C(=O)NCCCN4CCCC4=O)cc3Cl)CC2)c1`, the figures for the Inhibition in experiment [1], in experiment [2] and in experiment [3] were 96%, 95% and 7%, respectively.
For `CN1CCN(c2nc(NCCNc3ccc([N+](=O)[O-])cc3)c3ccccc3n2)CC1` the same measures were 90%, 25% and 37%.
For `COc1ccc(-c2cccc(NC(=O)c3ccc(Cl)cc3)c2)cc1CN1CCC(O)CC1.O=C(O)C(F)(F)F` the same measures were 100%, 43% and 51%.
As to `Cc1nc(C)c(-c2ccc(Oc3ccc(Cl)cc3Cl)cc2)c(O)c1Br`, the Inhibition in experiment [1] was determined as 98%; in experiment [2], 94%; in experiment [3], 3%.
For `Cc1ccc(-c2cc(C(=O)Nc3ccc(S(=O)(=O)N4CCCC(C)C4)cc3)[nH]n2)c(O)c1` (stereo not drawn) the same measures were 100%, 99% and 32%.
In the case of `FC(F)(F)c1cccc(-c2cc(NCCCn3ccnc3)nc(-c3ccncc3)n2)c1`, the Inhibition in experiment [1] is 100%; in experiment [2], 100%; in experiment [3] it was 50%.
For the molecule `Cl.Nc1c2c(nc3ccc(NC(=O)c4ccc([N+](=O)[O-])cc4)cc13)CCCC2`, the results for the Inhibition in experiment [1], in experiment [2] and in experiment [3] were 100%, 72% and 19%, respectively.
For `COc1cccc2cc(C(=O)N[C@@H](CC(C)C)C(=O)N[C@H](C=NN(C)C(=O)OC(C)(C)C)Cc3ccccc3)oc12` the same measures were 99%, 89% and 5%.
For `CCOc1ccc(C(Cc2ccccc2)NC(=O)c2cccnc2)cc1OCC` (stereo not drawn), in that order: 100%, 98% and 0%.
Turning to `O=C(O)C(F)(F)F.OCC1CCN(Cc2ccc(-c3ccc(-c4nc5cc(C(F)(F)F)ccc5[nH]4)cc3)cc2)CC1`, the Inhibition in experiment [1] was 100%; in experiment [2], 91%; in experiment [3], 17%.
For `O=C(Cc1c[nH]cn1)Nc1ccc(-c2cccc(-c3nc4cc(F)ccc4[nH]3)c2)cc1`, in that order: 100%, 70% and 28%.
For `O=C(NCc1ccc(Cl)c(Cl)c1)[C@H]1CNCCN1C(=O)c1ccccc1.O=C(O)C(F)(F)F`, in that order: 97%, 4% and 0%.
With `Cc1cc(N)c2cc(NC(=O)c3cc4ccccc4s3)ccc2n1`, the Inhibition is 100% in experiment [1], 99% in experiment [2] and 100% in experiment [3].
